Several values for one entry are separate records, joined by “and”; a condition that tells them apart may be missing. Identical values can stand only once. Inconclusive results are not listed. Where a structure was tested more than once in an assay, its records may differ in their call. Activity calls are given as the source filed them. Rule for the calls, unless noted: active = hit-call score of the fitted dose curve at least 0.9, where 1 is the maximum; inactive = score below 0.9.
Experiments:
[1] = BSK_4H_Eotaxin3: BioMAP Diversity Plus: 4H Assay for Eotaxin 3 Biomarker Activity (AID 2283000); settings: primary human endothelial cells (HUVEC); actives raise or lower the signal
Procedure, shortened: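 Readout is Eotaxin-3 (CCL26) level by ELISA in primary human umbilical vein endothelial cells harvested 24 h after chemical exposure; activity fitted in both directions against DMSO control.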

[2] = biological target: human Peroxisome Proliferator-activated Receptor alpha (PPARa), PPARA (gene 5465) (UniProt Q07869); assay: ATG_PPARa_TRANS: Attagene TRANS-FACTORIAL HepG2 Assay for human Peroxisome Proliferator-activated Receptor alpha (PPARa) (AID 2283001; active = hit-call score of the fitted dose curve at least 0.9, where 1 is the maximum;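 for AC50: potency for gain of reporter signal over DMSO so agonist or activator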)
Procedure, shortened: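 HepG2, transient MRTU transfection, 24 h treatment. RT-PCR → FAM labelling → capillary electrophoresis. Fit vs DMSO, positive direction.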

[3] = biological target: human Peroxisome Proliferator-activated Receptor delta (PPARd), PPARD (gene 5467) (UniProt Q03181); assay: ATG_PPARd_TRANS: Attagene TRANS-FACTORIAL HepG2 Assay for human Peroxisome Proliferator-activated Receptor delta (PPARd) (AID 2283002; active = hit-call score of the fitted dose curve at least 0.9, where 1 is the maximum)
Procedure, shortened: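 HepG2 cells transiently transfected with GAL4-UAS multiplexed reporter units driven by exogenous chimeric NR-GAL4 proteins; 24 h compound exposure. Reporter mRNA measured by RT-PCR, 6-FAM primer extension, HpaI digestion and capillary electrophoresis; gain of signal fitted relative to DMSO.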

[4] = read-out: Intercellular Adhesion Molecule 1 (ICAM1), ICAM1 (gene 3383); assay: BSK_3C_ICAM1: BioMAP Diversity Plus: 3C Assay for Intercellular Adhesion Molecule 1 (ICAM1) Biomarker Activity (AID 2283003); settings: primary human endothelial cells (HUVEC); actives raise or lower the signal
Procedure, shortened: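 Chemicals are dosed onto primary human umbilical vein endothelium (3C system). After 24 h, ICAM-1 is measured by ELISA, and responses are fitted bidirectionally relative to DMSO.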

[5] = BSK_3C_Proliferation: Cell Proliferation Assessment in the BioMAP Diversity Plus: 3C Assay (AID 2283006); settings: primary human endothelial cells (HUVEC);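 for AC50: potency may reflect either rise or fall in cell number versus DMSO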
Procedure, shortened: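 Cells (human umbilical vein endothelial, sub-confluent) receive test chemical; after 48 h they are fixed in 10% trichloroacetic acid, stained with 0.1% SRB and read at 560 nm. Activity is referenced to DMSO, fitting increases and decreases.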

[6] = biological target: Peroxisome proliferator-activated receptor gamma (Homo sapiens) (UniProt P37231); assay: ATG_PPARg_TRANS: Attagene TRANS-FACTORIAL HepG2 Assay for human Peroxisome Proliferator-activated Receptor-gamma (PPARg) (AID 2283007; active = hit-call score of the fitted dose curve at least 0.9, where 1 is the maximum)
Procedure, shortened: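 After 24 h of chemical exposure, transfected HepG2 cells carrying PPARγ-Gal4 chimera reporter constructs are lysed for RNA. Reporter transcripts are measured by RT-PCR and capillary electrophoresis with fluorescent labelling, and gain of signal is fitted versus DMSO.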

[7] = biological target: Nuclear receptor subfamily 1 group I member 2 (Homo sapiens) (UniProt O75469); assay: ATG_PXR_TRANS: Attagene TRANS-FACTORIAL HepG2 Assay for human Pregnane X Receptor (PXR) (AID 2283008; active = hit-call score of the fitted dose curve at least 0.9, where 1 is the maximum)
Procedure, shortened: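 Transactivation by exogenous PXR–GAL4 fusion measured as reporter transcript induction after 24 h compound treatment of transfected human HepG2 cells. Read-out via RT-PCR and capillary electrophoresis of labelled fragments, fitted upward relative to DMSO.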

[8] = biological target: human RAR-related Orphan Receptor beta (RORb), RORB (gene 6096) (UniProt Q92753); assay: ATG_RORb_TRANS: Attagene TRANS-FACTORIAL HepG2 Assay for human RAR-related Orphan Receptor beta (RORb) (AID 2283010; active = hit-call score of the fitted dose curve at least 0.9, where 1 is the maximum)
Procedure, shortened: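 Transfect HepG2 with multiple GAL4-UAS reporter transcription units; dose chemicals for 24 h; isolate RNA, reverse-transcribe and PCR-amplify reporter sequences; label, digest and resolve fragments by capillary electrophoresis; fit increases relative to DMSO.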

[9] = biological target: human RAR-related Orphan Receptor gamma (RORg), RORC (gene 6097) (UniProt P51449); assay: ATG_RORg_TRANS: Attagene TRANS-FACTORIAL HepG2 Assay for human RAR-related Orphan Receptor gamma (RORg) (AID 2283011; active = hit-call score of the fitted dose curve at least 0.9, where 1 is the maximum)
Procedure, shortened: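 Transient MRTU transfection of HepG2 (TRANS format, exogenous NR-Gal4 chimera). 24 h dosing. Total RNA → oligo(dT) RT → PCR → 6-FAM labelling → HpaI cut → CE. Gain vs DMSO.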

[10] = biological target: Retinoic acid receptor RXR-alpha (Homo sapiens) (UniProt P19793); assay: ATG_RXRa_TRANS: Attagene TRANS-FACTORIAL HepG2 Assay for human Retinoid X Receptor alpha (RXRa) (AID 2283012; active = hit-call score of the fitted dose curve at least 0.9, where 1 is the maximum)
Procedure, shortened: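 Measures exogenous chimeric NR-GAL4 activity in transfected HepG2 liver cells after 24 h of dosing. Induced reporter mRNA was detected by RT-PCR with capillary electrophoresis, and gain of signal was analysed against DMSO.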

[11] = biological target: human Retinoid X Receptor beta (RXRb), RXRB (gene 6257) (UniProt P28702); assay: ATG_RXRb_TRANS: Attagene TRANS-FACTORIAL HepG2 Assay for human Retinoid X Receptor beta (RXRb) (AID 2283013; active = hit-call score of the fitted dose curve at least 0.9, where 1 is the maximum)
Procedure, shortened: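 Chimeric receptor-Gal4 activity was assessed in transiently transfected human HepG2 cells after 24 h exposure. Transcripts from GAL4-UAS reporters were quantified by fluorescent RT-PCR and capillary electrophoresis, with DMSO as negative control and baseline.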

[12] = biological target: human Thyroid Receptor alpha (THRa1), THRA (gene 7067) (UniProt P10827); assay: ATG_THRa1_TRANS: Attagene TRANS-FACTORIAL HepG2 Assay for human Thyroid Receptor alpha (THRa1) (AID 2283014; active = hit-call score of the fitted dose curve at least 0.9, where 1 is the maximum)
Procedure, shortened: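 Transient HepG2 transfection, NR-Gal4 chimera driving GAL4-UAS reporters; 24 h compound exposure; total RNA, oligo(dT) RT, PCR, fluorescent primer extension, capillary electrophoresis. Upward direction vs DMSO control.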

[13] = read-out: E-selectin (Homo sapiens) (UniProt P16581); assay: BSK_3C_Eselectin: BioMAP Diversity Plus: 3C Assay for Eselectin Biomarker Activity (AID 2283015); settings: primary human endothelial cells (HUVEC); actives raise or lower the signal
Procedure, shortened: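 HUVEC, 3C stimulation; compound exposure 24 h; E-selectin by ELISA; gain- or loss-of-signal fitted bidirectionally vs DMSO baseline.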

[14] = read-out: Interleukin-1 alpha (IL1a), IL1A (gene 3552); assay: BSK_BE3C_IL1a: BioMAP Diversity Plus: BE3C Assay for Interleukin-1 alpha (IL1a) Biomarker Activity (AID 2283016); settings: primary human bronchial epithelial cells; actives raise or lower the signal
Procedure, shortened: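 Signal from IL-1a ELISA, taken 24 h after chemical dosing of human bronchial epithelial cells, is compared with DMSO as baseline using bidirectional curve fitting.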

[15] = read-out: Monocyte Chemoattractant Protein-1 (MCP1), CCL2 (gene 6347); assay: BSK_3C_MCP1: BioMAP Diversity Plus: 3C Assay for Monocyte Chemoattractant Protein-1 (MCP1) Biomarker Activity (AID 2283017); settings: primary human endothelial cells (HUVEC); actives raise or lower the signal
Procedure, shortened: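 HUVEC, 3C system; 24 h chemical exposure; MCP-1 by ELISA; bidirectional curve fit vs DMSO baseline.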

[16] = read-out: Monocyte Chemoattractant Protein-1 (MCP1), CCL2 (gene 6347); assay: BSK_4H_MCP1: BioMAP Diversity Plus: 4H Assay for Monocyte Chemoattractant Protein-1 (MCP1) Biomarker Activity (AID 2283018); settings: primary human endothelial cells (HUVEC); actives raise or lower the signal
Procedure, shortened: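 Endothelial cells from umbilical vein were treated with test chemical, then after 24 h MCP-1 levels were quantified by ELISA; endpoint values came from bidirectional fitting with DMSO as baseline of activity.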

[17] = read-out: Human Leukocyte Antigen - DR isotype (HLADR), HLA-DRA (gene 3122); assay: BSK_3C_HLADR: BioMAP Diversity Plus: 3C Assay for Human Leukocyte Antigen - DR isotype (HLADR) Biomarker Activity (AID 2283019); settings: primary human endothelial cells (HUVEC); actives raise or lower the signal
Procedure, shortened: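 HUVEC, 3C stimulation, 24 h post-dose; HLA-DR by ELISA; bidirectional curve fit vs DMSO baseline; gain or loss of signal scored.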

[18] = biological target: human Retinoic Acid Receptor gamma (RARg), RARG (gene 5916) (UniProt P13631); assay: ATG_RARg_TRANS: Attagene TRANS-FACTORIAL HepG2 Assay for human Retinoic Acid Receptor gamma (RARg) (AID 2283009; active = hit-call score of the fitted dose curve at least 0.9, where 1 is the maximum)
Procedure, shortened: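 TRANS format measured activity of exogenous NR-GAL4 fusion (RARg) in transfected HepG2 liver cells after 24 h dosing. Induced reporter RNA was detected by RT-PCR/capillary electrophoresis fluorescence, analysed in the positive direction against DMSO.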

[19] = biological target: human Retinoic Acid Receptor beta (RARb), RARB (gene 5915) (UniProt P10826); assay: ATG_RARb_TRANS: Attagene TRANS-FACTORIAL HepG2 Assay for human Retinoic Acid Receptor beta (AID 2283004; active = hit-call score of the fitted dose curve at least 0.9, where 1 is the maximum)
Procedure, shortened: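 Readout is reporter mRNA induction: RNA reverse-transcribed, PCR-amplified, FAM-labelled, HpaI-cut and resolved by capillary electrophoresis. Transiently transfected HepG2 cells carrying exogenous NR–Gal4 chimeras were dosed for 24 h; activity fitted upward relative to DMSO.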

[20] = biological target: Retinoic acid receptor alpha (Homo sapiens) (UniProt P10276); assay: ATG_RARa_TRANS: Attagene TRANS-FACTORIAL HepG2 Assay for human Retinoic Acid Receptor alpha (RARa) (AID 2283005; active = hit-call score of the fitted dose curve at least 0.9, where 1 is the maximum)
Procedure, shortened: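 HepG2 transiently transfected with multiplex GAL4-UAS reporter units including a human RARa–GAL4 chimera; 24 h compound exposure. Reporter mRNA quantified by RT-PCR, 6-FAM labeling and capillary electrophoresis; gain of signal versus DMSO.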

Measured: AC50

Chain of human RAR-related Orphan Receptor gamma (RORg), RORC (gene 6097) (P51449 whole entry, looked up, the tested form may be a part): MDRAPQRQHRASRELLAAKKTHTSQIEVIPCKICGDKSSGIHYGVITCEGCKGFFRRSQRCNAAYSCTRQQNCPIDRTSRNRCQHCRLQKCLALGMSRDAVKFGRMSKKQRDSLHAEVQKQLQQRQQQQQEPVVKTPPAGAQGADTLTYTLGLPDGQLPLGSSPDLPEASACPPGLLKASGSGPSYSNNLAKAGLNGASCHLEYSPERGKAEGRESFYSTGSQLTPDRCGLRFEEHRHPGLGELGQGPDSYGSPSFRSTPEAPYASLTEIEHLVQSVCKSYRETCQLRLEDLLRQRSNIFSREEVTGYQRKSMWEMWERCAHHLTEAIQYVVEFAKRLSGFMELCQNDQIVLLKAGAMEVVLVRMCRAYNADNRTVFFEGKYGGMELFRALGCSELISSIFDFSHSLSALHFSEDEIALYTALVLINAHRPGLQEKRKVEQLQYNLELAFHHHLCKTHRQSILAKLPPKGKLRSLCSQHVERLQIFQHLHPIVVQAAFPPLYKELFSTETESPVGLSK
Chain of human Retinoic Acid Receptor gamma (RARg), RARG (gene 5916) (P13631 whole entry, looked up, the tested form may be a part): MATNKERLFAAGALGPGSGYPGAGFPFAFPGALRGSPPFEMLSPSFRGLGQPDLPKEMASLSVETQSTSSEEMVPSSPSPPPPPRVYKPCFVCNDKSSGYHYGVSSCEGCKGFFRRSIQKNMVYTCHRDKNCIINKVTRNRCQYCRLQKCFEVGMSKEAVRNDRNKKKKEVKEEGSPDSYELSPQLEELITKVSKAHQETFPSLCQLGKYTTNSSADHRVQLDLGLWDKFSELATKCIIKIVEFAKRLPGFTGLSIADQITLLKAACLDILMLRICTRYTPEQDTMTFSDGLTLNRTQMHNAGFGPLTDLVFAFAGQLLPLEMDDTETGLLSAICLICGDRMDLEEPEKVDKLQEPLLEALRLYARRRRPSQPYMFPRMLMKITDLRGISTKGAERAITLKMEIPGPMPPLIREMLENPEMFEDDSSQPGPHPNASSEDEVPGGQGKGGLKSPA
Chain of Nuclear receptor subfamily 1 group I member 2 (Homo sapiens) (O75469 whole entry, looked up, the tested form may be a part): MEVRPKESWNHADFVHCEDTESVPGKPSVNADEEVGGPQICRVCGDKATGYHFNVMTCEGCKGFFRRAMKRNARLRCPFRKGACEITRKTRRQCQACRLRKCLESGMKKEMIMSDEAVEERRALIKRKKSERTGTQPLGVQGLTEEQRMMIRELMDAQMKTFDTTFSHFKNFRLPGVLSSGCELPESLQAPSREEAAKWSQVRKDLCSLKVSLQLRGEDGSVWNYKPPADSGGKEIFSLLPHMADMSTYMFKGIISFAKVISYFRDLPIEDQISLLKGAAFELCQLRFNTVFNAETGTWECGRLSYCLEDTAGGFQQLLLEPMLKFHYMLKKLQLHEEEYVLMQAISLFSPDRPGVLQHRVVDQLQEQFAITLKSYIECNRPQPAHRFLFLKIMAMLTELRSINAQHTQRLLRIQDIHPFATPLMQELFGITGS
Chain of Retinoic acid receptor alpha (Homo sapiens) (P10276 whole entry, looked up, the tested form may be a part): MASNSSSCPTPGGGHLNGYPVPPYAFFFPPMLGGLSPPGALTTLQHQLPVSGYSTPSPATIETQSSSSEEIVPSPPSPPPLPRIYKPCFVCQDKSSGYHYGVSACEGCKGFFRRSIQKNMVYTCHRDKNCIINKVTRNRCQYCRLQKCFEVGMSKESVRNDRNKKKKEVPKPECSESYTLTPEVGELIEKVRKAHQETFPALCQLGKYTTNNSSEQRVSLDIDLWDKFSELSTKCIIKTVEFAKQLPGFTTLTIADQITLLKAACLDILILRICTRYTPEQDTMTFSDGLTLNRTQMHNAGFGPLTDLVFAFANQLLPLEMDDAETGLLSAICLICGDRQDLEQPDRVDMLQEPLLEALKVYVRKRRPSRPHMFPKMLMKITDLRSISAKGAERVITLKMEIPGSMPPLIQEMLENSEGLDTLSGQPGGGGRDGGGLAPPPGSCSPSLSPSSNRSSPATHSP
Chain of E-selectin (Homo sapiens) (P16581 whole entry, looked up): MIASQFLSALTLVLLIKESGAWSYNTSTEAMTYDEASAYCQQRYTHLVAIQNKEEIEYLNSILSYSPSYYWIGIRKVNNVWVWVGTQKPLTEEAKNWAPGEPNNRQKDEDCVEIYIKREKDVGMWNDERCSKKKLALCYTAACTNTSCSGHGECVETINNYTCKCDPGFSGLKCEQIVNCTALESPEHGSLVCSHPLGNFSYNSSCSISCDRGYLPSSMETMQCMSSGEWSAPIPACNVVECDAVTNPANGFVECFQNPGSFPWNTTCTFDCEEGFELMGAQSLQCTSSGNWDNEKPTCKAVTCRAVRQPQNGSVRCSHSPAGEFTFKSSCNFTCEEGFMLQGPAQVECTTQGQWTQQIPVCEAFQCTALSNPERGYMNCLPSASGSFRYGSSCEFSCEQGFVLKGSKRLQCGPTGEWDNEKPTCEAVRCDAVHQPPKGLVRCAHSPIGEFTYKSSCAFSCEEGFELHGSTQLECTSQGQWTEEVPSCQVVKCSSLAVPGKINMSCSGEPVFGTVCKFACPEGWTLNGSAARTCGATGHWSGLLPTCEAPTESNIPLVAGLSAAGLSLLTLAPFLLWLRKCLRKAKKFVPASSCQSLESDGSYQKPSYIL
Chain of human Peroxisome Proliferator-activated Receptor delta (PPARd), PPARD (gene 5467) (Q03181 whole entry, looked up, the tested form may be a part): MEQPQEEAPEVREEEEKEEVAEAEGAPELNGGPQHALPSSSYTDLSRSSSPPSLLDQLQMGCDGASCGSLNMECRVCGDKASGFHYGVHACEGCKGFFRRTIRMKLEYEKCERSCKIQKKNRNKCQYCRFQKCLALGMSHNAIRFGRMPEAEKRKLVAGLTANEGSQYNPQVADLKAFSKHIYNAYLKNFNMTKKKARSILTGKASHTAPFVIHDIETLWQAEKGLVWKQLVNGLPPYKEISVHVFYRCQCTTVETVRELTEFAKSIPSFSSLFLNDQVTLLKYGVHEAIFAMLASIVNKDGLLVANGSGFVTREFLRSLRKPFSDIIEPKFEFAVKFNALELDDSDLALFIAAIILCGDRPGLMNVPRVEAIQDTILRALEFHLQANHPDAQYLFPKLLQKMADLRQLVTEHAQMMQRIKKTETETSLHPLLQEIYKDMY
Chain of human Peroxisome Proliferator-activated Receptor alpha (PPARa), PPARA (gene 5465) (Q07869 whole entry, looked up): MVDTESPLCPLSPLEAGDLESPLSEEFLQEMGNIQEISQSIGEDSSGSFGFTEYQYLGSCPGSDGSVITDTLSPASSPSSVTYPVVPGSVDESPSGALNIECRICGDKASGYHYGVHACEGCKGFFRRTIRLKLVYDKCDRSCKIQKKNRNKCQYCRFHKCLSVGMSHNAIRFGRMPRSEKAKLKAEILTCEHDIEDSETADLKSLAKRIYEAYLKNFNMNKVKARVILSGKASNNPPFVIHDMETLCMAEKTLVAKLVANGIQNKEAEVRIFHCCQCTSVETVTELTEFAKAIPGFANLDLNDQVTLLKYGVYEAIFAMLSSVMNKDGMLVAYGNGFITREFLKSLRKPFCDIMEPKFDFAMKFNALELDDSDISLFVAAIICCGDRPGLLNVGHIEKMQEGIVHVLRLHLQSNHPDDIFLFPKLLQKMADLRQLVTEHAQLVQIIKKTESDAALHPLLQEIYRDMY
Chain of human Thyroid Receptor alpha (THRa1), THRA (gene 7067) (P10827 whole entry, looked up, the tested form may be a part): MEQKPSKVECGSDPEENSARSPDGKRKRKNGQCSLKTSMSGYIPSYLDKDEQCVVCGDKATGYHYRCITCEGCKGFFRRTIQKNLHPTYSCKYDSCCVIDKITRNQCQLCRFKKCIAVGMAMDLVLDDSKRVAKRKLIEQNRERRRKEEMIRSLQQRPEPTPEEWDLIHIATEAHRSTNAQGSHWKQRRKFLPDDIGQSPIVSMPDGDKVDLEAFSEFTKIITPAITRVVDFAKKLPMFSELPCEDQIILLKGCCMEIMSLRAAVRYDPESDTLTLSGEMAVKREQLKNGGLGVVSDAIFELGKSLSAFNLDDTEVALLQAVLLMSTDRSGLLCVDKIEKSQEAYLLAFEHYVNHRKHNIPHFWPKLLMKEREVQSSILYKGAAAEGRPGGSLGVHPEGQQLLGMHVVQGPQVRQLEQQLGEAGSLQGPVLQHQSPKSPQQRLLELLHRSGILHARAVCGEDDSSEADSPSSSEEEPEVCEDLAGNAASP
Chain of Peroxisome proliferator-activated receptor gamma (Homo sapiens) (P37231 whole entry, looked up, the tested form may be a part): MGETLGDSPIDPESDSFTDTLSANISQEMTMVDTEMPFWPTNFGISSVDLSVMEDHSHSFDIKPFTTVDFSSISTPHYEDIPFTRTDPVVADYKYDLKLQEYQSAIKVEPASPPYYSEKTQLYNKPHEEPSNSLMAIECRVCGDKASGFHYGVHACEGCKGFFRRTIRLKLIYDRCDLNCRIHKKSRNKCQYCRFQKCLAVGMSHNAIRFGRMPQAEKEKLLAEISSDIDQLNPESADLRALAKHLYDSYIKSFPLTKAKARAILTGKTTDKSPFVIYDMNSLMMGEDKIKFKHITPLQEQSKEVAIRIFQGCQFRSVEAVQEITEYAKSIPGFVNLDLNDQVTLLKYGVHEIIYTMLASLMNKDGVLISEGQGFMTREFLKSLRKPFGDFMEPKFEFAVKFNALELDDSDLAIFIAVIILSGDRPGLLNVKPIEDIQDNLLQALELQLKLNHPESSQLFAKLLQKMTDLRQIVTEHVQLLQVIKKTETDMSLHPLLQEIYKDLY
Chain of human Retinoid X Receptor beta (RXRb), RXRB (gene 6257) (P28702 whole entry, looked up, the tested form may be a part): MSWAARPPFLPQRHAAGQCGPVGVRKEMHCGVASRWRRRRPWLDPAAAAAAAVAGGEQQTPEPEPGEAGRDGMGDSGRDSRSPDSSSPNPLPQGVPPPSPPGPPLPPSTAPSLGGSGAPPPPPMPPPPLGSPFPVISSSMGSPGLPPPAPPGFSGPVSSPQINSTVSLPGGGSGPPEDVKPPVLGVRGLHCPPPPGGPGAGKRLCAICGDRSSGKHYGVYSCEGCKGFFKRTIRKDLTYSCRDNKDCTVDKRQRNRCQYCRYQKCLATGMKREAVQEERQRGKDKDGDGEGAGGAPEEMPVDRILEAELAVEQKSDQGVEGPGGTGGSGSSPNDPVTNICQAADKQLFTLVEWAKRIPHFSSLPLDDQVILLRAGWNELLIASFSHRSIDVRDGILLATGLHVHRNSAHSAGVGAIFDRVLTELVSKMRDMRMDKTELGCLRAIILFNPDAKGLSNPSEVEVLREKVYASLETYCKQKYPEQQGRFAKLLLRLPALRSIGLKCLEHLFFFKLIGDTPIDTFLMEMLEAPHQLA

O=C(O)C(F)(F)C(F)(F)C(F)(F)C(F)(F)C(F)(F)C(F)(F)C(F)F
active: [2] 6.55 µM | [6] 41.8 µM
inactive: [1] | [3] | [4] | [5] | [7] | [8] | [9] | [10] | [11] | [12] | [13] | [14] | [15] | [16] | [17]

OCC(F)(F)C(F)(F)C(F)(F)CO
inactive: [1] | [2] | [3] | [4] | [5] | [13] | [14] | [16] | [17]

CO[Si](C)(CCC(F)(F)C(F)(F)C(F)(F)C(F)(F)C(F)(F)C(F)(F)F)OC
inactive: [1] | [2] | [3] | [4] | [5] | [6] | [7] | [18] | [9] | [12] | [13] | [14] | [15] | [16] | [17]

NCC(F)(F)C(F)(F)C(F)(F)C(F)(F)C(F)(F)C(F)(F)C(F)(F)C(F)(F)F
inactive: [1] | [2] | [4] | [19] | [20] | [5] | [6] | [7] | [18] | [10] | [11] | [12] | [13] | [14] | [16] | [17]

C=CC(=O)OCCC(F)(F)C(F)(F)C(F)(F)C(F)(F)F
inactive: [1] | [2] | [3] | [4] | [7] | [9] | [11] | [14] | [15] | [16] | [17]
active: [5] 30 µM and 32.6 µM | [13] 33.7 µM and 30 µM

CC(C)CCCC(C)CCO (stereo not drawn)
active: [1] 36.5 µM | [4] 35.5 µM | [5] 30.4 µM | [13] 36.8 µM | [14] 30.6 µM | [15] 30.2 µM | [16] 35.3 µM | [17] 29.9 µM
inactive: [2] | [3] | [7] | [9] | [10]

CN(C(=O)C(F)(F)C(F)(F)C(F)(F)F)[Si](C)(C)C
inactive: [1] | [2] | [3] | [4] | [20] | [5] | [6] | [7] | [10] | [12] | [13] | [14] | [15] | [16] | [17]

CCN(CCO)S(=O)(=O)C(F)(F)C(F)(F)C(F)(F)C(F)(F)C(F)(F)C(F)(F)C(F)(F)C(F)(F)F
active: [1] 20.9 µM and 43.5 µM | [4] 50.8 µM and 9.21 µM | [5] 8.37 µM and 10.7 µM | [14] 45.7 µM and 19.5 µM | [15] 23.1 µM and 9.73 µM | [17] 42.6 µM and 20.2 µM
inactive: [2] | [3] | [6] | [7] | [18] | [10] | [13] | [16]

O=C1C=CC(=O)N1c1ccc(Cc2ccc(N3C(=O)C=CC3=O)cc2)cc1
inactive: [2] | [3] | [20] | [7] | [8] | [9] | [10] | [12]
active: [1] 6.05 µM | [4] 9.7 µM | [5] 3.52 µM | [13] 8.52 µM | [14] 3.26 µM | [15] 8.09 µM | [16] 7.61 µM | [17] 5.74 µM

FC(F)(F)C(F)(F)C(F)(F)C(F)(F)C(F)(F)C(F)(F)C(F)(F)CCI
inactive: [1] | [2] | [3] | [4] | [5] | [7] | [13] | [14] | [16] | [17]

OCC(F)(F)C(F)(F)C(F)(F)C(F)(F)C(F)(F)C(F)(F)C(F)(F)C(F)(F)CO
inactive: [1] | [3] | [4] | [6] | [13] | [14] | [16] | [17]
active: [1] 38 µM | [5] 30 µM and 44.6 µM | [7] 14.4 µM | [14] 30 µM | [17] 30 µM

NCC(F)(F)C(F)(F)C(F)(F)C(F)(F)C(F)(F)C(F)(F)F
inactive: [1] | [2] | [3] | [4] | [19] | [20] | [5] | [6] | [7] | [9] | [13] | [14] | [16] | [17]

C=C(C)C(=O)OCC(F)(F)C(F)(F)C(F)(F)C(F)F
inactive: [1] | [2] | [3] | [4] | [20] | [5] | [7] | [9] | [10] | [13] | [14] | [16] | [17]
